From PubChem BioAssay (Tox21)
Values without a mark were called inactive. Inconclusive results are not listed. Where a call stands in place of a potency, no number is given. Activity calls are given as the source filed them. Unless noted, calls come from the whole dose curve; as a rule, active = well fitted curve in the direction sought with a large enough effect in the repeat runs; inconclusive = weak or mixed curves; inactive = no such curve, though single readings can be large; an effect the other way counts as inactive or inconclusive.

What was measured:
[1] = qHTS assay for small molecule agonists of the p53 signaling pathway (AID 651631; calls by dose curve; note: nearly all actives have a fitted effect of over 15% in size; note: potency is the fitted concentration of half-maximal effect)
How it was run: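 Quantitative high-throughput format: 4,000 p53RE-bla HCT-116 cells/well, 5 h pre-incubation, 16 h compound exposure at 37 °C, 2 h room-temperature substrate step, fluorescence intensity measured.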

[2] = qHTS assay for small molecules that induce genotoxicity in human embryonic kidney cells expressing luciferase-tagged ATAD5 (AID 651632); note: nearly all actives have a fitted effect of over 15% in size; note: potency is the fitted concentration of half-maximal effect
How it was run: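 Increased luciferase signal from ATAD5-tagged reporter cells indicates DNA-damage-driven ATAD5 induction. HEK293T cells are treated for 16 hr at 37C before detection with Amplite.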

[3] = qHTS assay for small molecule agonists of the p53 signaling pathway - cell viability (AID 651633; calls by dose curve;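 note: p53RE-bla HCT reporter cells with a stable beta-lactamase p53 reporter; series mostly up to about 83 µM; nearly all actives have a fitted effect of over 30% in size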)
How it was run: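 p53RE-bla cells were treated with compound for 16 hours at 37 C. Cytotoxicity was then measured as CellTiter-Glo luminescence after 30 min at room temperature.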

[4] = qHTS assay for small molecules that induce genotoxicity in human embryonic kidney cells expressing luciferase-tagged ATAD5 - cell viability (AID 651634; calls by dose curve; note: nearly all actives have a fitted effect of over 25% in size; note: potency is the fitted concentration of half-maximal effect)
How it was run: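 Cytotoxicity counterscreen in HEK293T cells bearing an ATAD5-luciferase reporter: live-cell protease activity measured by CellTiter-Fluor fluorescence after 15.5 hr compound exposure.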

[5] = qHTS assay for small molecule disruptors of the mitochondrial membrane potential - cell viability (AID 720634; calls by dose curve;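 note: human HepG2 liver cancer cells; series mostly up to about 83 µM; nearly all actives have a fitted effect of over 20% in size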)
How it was run: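 After overnight attachment at 37 C, HepG2 cells received compound or DMSO vehicle for 1 hr. Viability is then taken from ATP-driven luminescence following a 30 min room-temperature CellTiter-Glo step.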

[6] = qHTS assay to test for compound auto fluorescence at 590 nm (red) in HepG2 cells (AID 720674)
How it was run: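 HepG2 cells, 2,000 per well in MEM with 10% FBS, attached overnight at 37 C, then got 23 nL compound or DMSO. After 1 hr at 37 C, 5% CO2, red fluorescence was read at 540/590 nm against Rose Bengal sodium as reference.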

[7] = qHTS assay to test for compound auto fluorescence at 535 nm (green) in HepG2 cells (AID 720675)
[8] = qHTS assay to test for compound auto fluorescence at 460 nm (blue) in HEK293 cells (AID 720678)
How it was run: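 Triamterene serves as the blue fluorophore standard. Compound signal at 405/460 nm is read in HEK293 wells (2,000 cells, 10% dialyzed FBS) after overnight treatment at 37C.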

[9] = qHTS assay to test for compound auto fluorescence at 590 nm (red) in HEK293 cells (AID 720679)
How it was run: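 We plated HEK293 cells in 10% dialyzed FBS medium, let them adhere for 4-5 hr, then added 23 nL compound. Overnight at 37C and 5% CO2 preceded fluorescence measurement at 540/590nm.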

[10] = qHTS assay to test for compound auto fluorescence at 535 nm (green) in HEK293 cells (AID 720680)
[11] = qHTS assay to test for compound auto fluorescence at 460 nm (blue) in HEK293 cell free culture (AID 720681)
How it was run: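 Compounds were added to cell-free DMEM with 10% FBS and fluorescence read directly. The blue channel used 405 nm excitation and 460 nm emission, with triamterene as the reference fluorophore.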

[12] = qHTS assay to test for compound auto fluorescence at 535 nm (green) in HEK293 cell free culture (AID 720682)
How it was run: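 Measurement is a direct plate read of green fluorescence (485 nm in, 535 nm out) after compound addition to serum-supplemented DMEM lacking cells, with fluorescein used to express intensities.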

[13] = qHTS assay to test for compound auto fluorescence at 590 nm (red) in HEK293 cell free culture (AID 720683)
How it was run: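 Cell-free wells of DMEM with 10% FBS received compound, and intrinsic fluorescence was read at excitation/emission 540/590 nm. Values expressed as equivalence to Rose Bengal sodium.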

[14] = qHTS assay to test for compound auto fluorescence at 590 nm (red) in HepG2 cell free culture (AID 720684)
How it was run: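 Compound was pinned into wells holding MEM with 10% FBS and no cells, and red fluorescence was read at Ex/Em 540/590 nm. Signal is expressed as auto fluorescence equivalency relative to Rose Bengal sodium.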

[15] = qHTS assay to test for compound auto fluorescence at 460 nm (blue) in HepG2 cell free culture (AID 720685)
How it was run: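 Compound (23 nL) or DMSO pinned into cell-free MEM with 10% FBS; blue fluorescence read at 405/460 nm excitation/emission, expressed as auto-fluorescence equivalency to triamterene.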

[16] = qHTS assay to test for compound auto fluorescence at 535 nm (green) in HepG2 cell free culture (AID 720686)
[17] = qHTS assay for small molecule disruptors of the mitochondrial membrane potential (AID 720635); note: potency is the fitted concentration of half-maximal effect
How it was run: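 HepG2 cells exposed to compound 1 hr at 37C, then Mito-MPS dye 30 min. Ratio read of aggregate (540/590 nm) versus monomer (490/535 nm) fluorescence.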

[18] = biological target: Glucocorticoid receptor (Homo sapiens) (UniProt P04150); assay: qHTS assay to identify small molecule agonists of the glucocorticoid receptor (GR) signaling pathway (AID 720691; active = well fitted activation curve with a large enough effect in the signal ratio in the repeat runs, not every such curve was filed as active; the % refers to the signal ratio)
Sequence of Glucocorticoid receptor (Homo sapiens) (P04150 whole entry, looked up): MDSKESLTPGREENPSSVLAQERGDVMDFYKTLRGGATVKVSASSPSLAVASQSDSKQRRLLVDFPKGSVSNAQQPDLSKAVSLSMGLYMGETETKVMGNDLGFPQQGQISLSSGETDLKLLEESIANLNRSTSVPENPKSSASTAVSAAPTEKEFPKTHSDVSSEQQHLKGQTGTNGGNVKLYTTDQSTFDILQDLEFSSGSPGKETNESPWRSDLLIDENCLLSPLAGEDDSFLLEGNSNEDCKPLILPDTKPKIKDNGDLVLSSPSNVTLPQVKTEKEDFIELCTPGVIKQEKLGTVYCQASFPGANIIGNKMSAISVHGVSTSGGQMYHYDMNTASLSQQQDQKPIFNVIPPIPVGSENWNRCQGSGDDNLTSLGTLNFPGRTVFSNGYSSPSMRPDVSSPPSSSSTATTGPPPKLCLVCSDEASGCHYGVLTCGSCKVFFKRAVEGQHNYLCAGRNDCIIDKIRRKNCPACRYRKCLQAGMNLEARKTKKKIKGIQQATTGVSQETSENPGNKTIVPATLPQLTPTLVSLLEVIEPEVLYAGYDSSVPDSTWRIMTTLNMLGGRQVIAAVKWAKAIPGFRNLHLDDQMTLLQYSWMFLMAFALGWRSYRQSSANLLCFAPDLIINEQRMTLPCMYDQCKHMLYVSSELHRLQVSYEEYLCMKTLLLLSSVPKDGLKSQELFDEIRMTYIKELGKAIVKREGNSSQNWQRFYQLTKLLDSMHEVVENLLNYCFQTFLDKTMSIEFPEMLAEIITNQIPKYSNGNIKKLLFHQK
How it was run: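 Agonist mode in a HeLa line carrying a GRE-controlled beta-lactamase reporter. Compounds act for 18 h at 37 C before a 2 h room-temperature FRET substrate step and fluorescence reading.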

[19] = biological target: Glucocorticoid receptor (Homo sapiens) (UniProt P04150); assay: qHTS assay to identify small molecule antagonists of the glucocorticoid receptor (GR) signaling pathway (AID 720692; active = well fitted inhibition curve with a large enough effect in the signal ratio in the repeat runs, not every such curve was filed as active; the % refers to the signal ratio)
How it was run: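 Cells plated, rested 4 h at 37 C/5% CO2; compounds in DMSO pin-transferred; dexamethasone added to 5 nM final; 18 h at 37 C; B/G FRET substrate added, 2 h room temperature; fluorescence measured.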

[20] = qHTS assay to test for compound auto fluorescence at 460 nm (blue) in HepG2 cells (AID 720687)
How it was run: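 HepG2 cells in MEM with 10% FBS, attached overnight at 37 C, were exposed to compound or DMSO for 1 hr at 37 C, 5% CO2. Blue fluorescence was read at 405/460 nm, with triamterene as reference fluorophore.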

**Q.** What does the source list for O=C(O)C(=O)Cc1c[nH]c2ccccc12?
**A.** Potency [1]: inactive; Potency [2]: inactive; Potency [3]: inactive; Potency [4]: inactive; Potency [5]: inactive; outcome [6]: inactive; outcome [7]: inactive; outcome [8]: inactive; outcome [9]: inactive; outcome [10]: inactive; outcome [11]: inactive; outcome [12]: inactive; outcome [13]: inactive; outcome [14]: inactive; outcome [15]: inactive; outcome [16]: inactive

**Q.** With CC(C)S as the compound, how does the Potency [1] read?
**A.** The Potency was “inactive”.

**Q.** And the Potency [2]?
**A.** Its Potency is “inactive”.

**Q.** And the Potency [3]?
**A.** The Potency was “inactive”.

**Q.** And the Potency [5]?
**A.** The Potency was “inactive”.

**Q.** And the Potency [17]?
**A.** The Potency was “inactive”.

**Q.** What about the outcome [6] of the same compound?
**A.** The outcome was “inactive”.

**Q.** What about the outcome [7] of the same compound?
**A.** Its outcome is “inactive”.

**Q.** What about the outcome [8] of the same compound?
**A.** Its outcome is “inactive”.

**Q.** And the outcome [9]?
**A.** The outcome was “inactive”.

**Q.** And the outcome [10]?
**A.** Its outcome is “inactive”.

**Q.** What about the outcome [11] of the same compound?
**A.** The outcome was “inactive”.

**Q.** What about the outcome [12] of the same compound?
**A.** Its outcome is “inactive”.

**Q.** What about the outcome [13] of the same compound?
**A.** The outcome was “inactive”.

**Q.** What about the outcome [14] of the same compound?
**A.** The outcome was “inactive”.

**Q.** What about the outcome [15] of the same compound?
**A.** Its outcome is “inactive”.

**Q.** And the outcome [16]?
**A.** Its outcome is “inactive”.

**Q.** What about the Potency [18] of the same compound?
**A.** The Potency was “inactive”.

**Q.** And the Potency [19]?
**A.** Its Potency is “inactive”.

**Q.** Which results are given for CC1=CC(=O)CC(C)(C)C1=O?
**A.** Potency [1]: inactive; Potency [2]: inactive; Potency [3]: inactive; Potency [4]: inactive; Potency [5]: inactive; outcome [6]: inactive; outcome [8]: inactive; outcome [9]: inactive; outcome [10]: inactive; outcome [11]: inactive; outcome [12]: inactive; outcome [13]: inactive; outcome [14]: inactive; outcome [15]: inactive; outcome [16]: inactive; outcome [20]: inactive; Potency [18]: inactive; Potency [19]: inactive

**Q.** What does the source list for COc1cc(Cl)ccc1Cl?
**A.** Potency [1]: inactive; Potency [2]: inactive; Potency [3]: inactive; Potency [4]: inactive; Potency [5]: inactive; outcome [8]: inactive; outcome [9]: inactive; outcome [10]: inactive; outcome [11]: inactive; outcome [12]: inactive; outcome [13]: inactive; outcome [14]: inactive; outcome [15]: inactive; outcome [20]: inactive; Potency [18]: inactive; Potency [19]: inactive

**Q.** Which results are given for COc1cc(N)c(Cl)cc1C(=O)NC1CCN(Cc2ccccc2)CC1?
**A.** Potency [1]: inactive; Potency [2]: inactive; Potency [3]: inactive; Potency [4]: inactive; Potency [5]: inactive; fluorescence, relative to Rose Bengal [6]: -0.629% [at 18.6 µM]; fluorescence, % of fluorescein control [7]: 0.0143% [at 18.6 µM]; fluorescence, % of triamterene [8]: 0.111% [at 18.6 µM]; fluorescence, % of fluorescent control [9]: -0.139% [at 18.6 µM]; fluorescence, % of fluorescein [10]: 0.0161% [at 18.6 µM]; fluorescence, % of fluorescent control [11]: -0.0892% [at 18.6 µM]; activity change [12]: -0.0003% [at 18.6 µM]; fluorescence, % of Rose Bengal [14]: 0.723% [at 18.6 µM]; fluorescence, % of fluorescent control [15]: 2.92% [at 18.6 µM]; fluorescence, % of fluorescein control [16]: -0.0056% [at 18.6 µM]; fluorescence, % of fluorescent control [20]: 0.034% [at 18.6 µM]; Potency [18]: inactive; Potency [19]: inactive

**Q.** What does the source list for CCCN(CCC)C(=O)C(CCC(=O)O)NC(=O)c1ccccc1 (centres undefined)?
**A.** Potency [1]: inactive; Potency [2]: inactive; Potency [3]: inactive; Potency [4]: inactive; Potency [5]: inactive; outcome [6]: inactive; outcome [7]: inactive; outcome [8]: inactive; outcome [9]: inactive; outcome [10]: inactive; outcome [11]: inactive; outcome [12]: inactive; outcome [13]: inactive; outcome [14]: inactive; outcome [16]: inactive; outcome [20]: inactive; Potency [18]: inactive

**Q.** With CCCCc1ccc2nc(NC(=O)OC)[nH]c2c1 as the compound, how does the Potency [1] read?
**A.** Its Potency is 50.7 nM (active).

**Q.** And the Potency [2]?
**A.** Its Potency is 804 nM (active).

**Q.** And the Potency [3]?
**A.** Its Potency is “inactive”.

**Q.** What about the Potency [4] of the same compound?
**A.** Its Potency is 90.2 nM (active).

**Q.** What about the Potency [5] of the same compound?
**A.** The Potency was “inactive”.

**Q.** What about the Potency [17] of the same compound?
**A.** Its Potency is 254 nM (active).

**Q.** And the fluorescence, % of fluorescein control [7]?
**A.** The fluorescence, % of fluorescein control was 0.0726% [at 18.6 µM].

**Q.** What about the fluorescence, % of triamterene [8] of the same compound?
**A.** The fluorescence, % of triamterene was -0.014% [at 18.6 µM].

**Q.** And the fluorescence, % of fluorescein [10]?
**A.** Its fluorescence, % of fluorescein is -0.231% [at 18.6 µM].

**Q.** And the fluorescence, % of fluorescent control [11]?
**A.** The fluorescence, % of fluorescent control was -0.0022% [at 18.6 µM].

**Q.** What about the activity change [12] of the same compound?
**A.** The activity change was 0.0865% [at 18.6 µM].

**Q.** And the fluorescence, % of fluorescent control [13]?
**A.** Its fluorescence, % of fluorescent control is 0.113% [at 18.6 µM].

**Q.** What about the fluorescence, % of Rose Bengal [14] of the same compound?
**A.** Its fluorescence, % of Rose Bengal is 0.0227% [at 18.6 µM].

**Q.** And the fluorescence, % of fluorescent control [15]?
**A.** The fluorescence, % of fluorescent control was -0.0558% [at 18.6 µM].

**Q.** And the fluorescence, % of fluorescein control [16]?
**A.** Its fluorescence, % of fluorescein control is -0.0094% [at 18.6 µM].

**Q.** And the fluorescence, % of fluorescent control [20]?
**A.** The fluorescence, % of fluorescent control was -0.0106% [at 18.6 µM].
